Assay [1] is described as follows: qHTS assay for small molecules that induce genotoxicity in human embryonic kidney cells expressing luciferase-tagged ATAD5 (AID 651632). Note: nearly all actives have a fitted effect of over 15% in size. An outline of the steps:
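HEK293T cells carrying luciferase-tagged ATAD5 were given compound or DMSO vehicle and incubated 16 hr at 37C, 5% CO2. Luciferase activity was read after 30 min at room temperature with Amplite; a rise signals genotoxic stress.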
(qHTS replaces the single test concentration by a dilution series.)

Assay [2] in a line: qHTS assay for small molecule agonists of the p53 signaling pathway - cell viability (AID 651633; calls by dose curve;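 note: p53RE-bla HCT reporter cells with a stable beta-lactamase p53 reporter; series mostly up to about 83 µM; nearly all actives have a fitted effect of over 30% in size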). An outline of the steps:
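p53RE-bla cells were treated with compound for 16 hours at 37 C. Cytotoxicity was then measured as CellTiter-Glo luminescence after 30 min at room temperature.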

Assay [3] in a line: qHTS assay for small molecule disruptors of the mitochondrial membrane potential - cell viability (AID 720634; calls by dose curve;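 note: human HepG2 liver cancer cells; series mostly up to about 83 µM; nearly all actives have a fitted effect of over 20% in size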). An outline of the steps:
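HepG2 cells, 2,000 per well, attached overnight, then treated 1 hr at 37 C, 5% CO2. Viability read as ATP by CellTiter-Glo luminescence after 30 min at room temperature. Read in the same wells as the m-MPI membrane-potential dye assay.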

Assay [4] is described as follows: qHTS assay for small molecule disruptors of the mitochondrial membrane potential (AID 720635). An outline of the steps:
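HepG2 cells exposed to compound 1 hr at 37C, then Mito-MPS dye 30 min. Ratio read of aggregate (540/590 nm) versus monomer (490/535 nm) fluorescence.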

The nature of assay [5]: qHTS assay to test for compound auto fluorescence at 590 nm (red) in HepG2 cells (AID 720674). An outline of the steps:
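Seeding: 2,000 HepG2 cells/well, MEM/10% FBS, overnight 37 C. Dosing: compound vs DMSO. Incubation: 1 hr, 37 C, 5% CO2. Read: fluorescence 540 ex/590 em, Rose Bengal sodium as red reference.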

The nature of assay [6]: qHTS assay to test for compound auto fluorescence at 535 nm (green) in HepG2 cells (AID 720675).
The nature of assay [7]: qHTS assay to test for compound auto fluorescence at 460 nm (blue) in HEK293 cells (AID 720678). An outline of the steps: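 Blue read-out at excitation 405 nm and emission 460 nm follows overnight compound exposure of HEK293 cells at 37C in 5% CO2. Activity is given as auto fluorescence equivalency to triamterene.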
Assay [8] in a line: qHTS assay to test for compound auto fluorescence at 590 nm (red) in HEK293 cells (AID 720679). An outline of the steps:
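Red channel, Ex/Em 540/590nm; signal expressed as equivalency to Rose Bengal sodium. HEK293, 2,000 cells/well, 10% dialyzed FBS; 23 nL compound pinned after 4-5 hr attachment; overnight 37C/5% CO2 before reading.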

The nature of assay [9]: qHTS assay for small molecules that induce genotoxicity in human embryonic kidney cells expressing luciferase-tagged ATAD5 - cell viability (AID 651634; calls by dose curve; note: nearly all actives have a fitted effect of over 25% in size; note: potency is the fitted concentration of half-maximal effect). An outline of the steps: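 HEK293T cells carrying luciferase-tagged ATAD5, 2,000 cells/well, exposed to compound for 15.5 hr at 37C. Viability read as live-cell protease activity by CellTiter-Fluor fluorescence after 30 min at 37C.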

Each structure is given as a SMILES string. A number with no mark means an inactive call. Records with an inconclusive call do not appear. The source made the active and inactive calls. Unless noted, calls come from the whole dose curve; as a rule, active = well fitted curve in the direction sought with a large enough effect in the repeat runs; inconclusive = weak or mixed curves; inactive = no such curve, though single readings can be large; an effect the other way counts as inactive or inconclusive.
% is set by controls: 0 for no effect and ±100 for the full control effect.

In the case of `CN=C(NC#N)NCCSCc1csc(N=C(N)N)n1`, the compound was classed as inactive in [1], in assay [2], in assay [3], in assay [5], in assay [6] and in assay [7]. Moreover, the outcome in assay [8] was inactive. For the same compound, the Potency entry in assay [4] was “inactive”.
As to `C=C(C)C(=O)OC1CC(C)CC(C)(C)C1` (stereo not drawn), the compound was classed as inactive in [1], in [2], in [3], in [5], in assay [6] and in [7]. In addition, the compound was called inactive in assay [8].
For `CC(=O)Nc1ccc(C)cc1`, the compound was classed as inactive in assay [1], in assay [2], in assay [3], in assay [5], in [6] and in assay [7]. Moreover, the call in assay [8] was inactive.
For the compound `CCOc1ccc(NC(=O)OC(C)C)cc1OCC`, the result in assay [1], in assay [2], in assay [5], in assay [6], in assay [7] and in [8] was inactive. The Potency result in [9] is “inactive”.
Consider `CC(C)CCC(=O)CCC(C)C`, for which the call in assay [1], in assay [2], in assay [3], in assay [5], in assay [6] and in assay [7] was inactive. The compound was called inactive in [8].
As to `CCCCCCCCC(=O)OCC`, the outcome in assay [1], in assay [2], in [6], in assay [7] and in assay [8] was inactive. Moreover, in assay [4], the Potency entry was “inactive”.
As for `C[C@@H]1C[C@H]2[C@@H]3C[C@H](F)C4=CC(=O)C=C[C@]4(C)[C@@]3(F)[C@@H](O)C[C@]2(C)[C@@]1(O)C(=O)CO`, in assay [2], the compound was called inactive. Also, in assay [9], the Potency result was “inactive”. Moreover, the fluorescence, relative to Rose Bengal in assay [5] was -0.458% [at 18.6 µM]. Besides, the fluorescence, % of fluorescein control in assay [6] is 0.0352% [at 18.6 µM]. For the same compound, the fluorescence, % of triamterene in assay [7] is -0.0057% [at 18.6 µM]. For the same compound, the fluorescence, % of fluorescent control in assay [8] is -0.084% [at 18.6 µM].
`CCCCCCCC[Si](OCC)(OCC)OCC`: the result in assay [1], in assay [5], in assay [6], in [7] and in [8] was inactive.
In the case of `C=C(C)C(=O)OC`, the compound was classed as inactive in assay [2], in assay [3], in assay [5], in [6], in assay [7] and in assay [8]. In assay [9], the Potency entry is “inactive”.
Turning to `Cc1cccc(Nc2ccncc2S(=O)(=O)NC(=O)NC(C)C)c1`, the result in [1], in assay [2] and in assay [3] was inactive. Further, in assay [5], the fluorescence, relative to Rose Bengal is -0.554% [at 18.6 µM]. In addition, the fluorescence, % of fluorescein control in assay [6] is 0.0113% [at 18.6 µM]. Also, the fluorescence, % of triamterene in [7] was 0.173% [at 18.6 µM]. Also, the fluorescence, % of fluorescent control in assay [8] was 0.875% [at 18.6 µM].
Regarding `O=S(=O)(O)SSS(=O)(=O)O`, the compound was classed as inactive in assay [1], in assay [2], in assay [3], in [6], in [7] and in [8].
Consider `CCOC(=O)OCC/C(SC(=O)OCC)=C(\C)N(C=O)Cc1cnc(C)nc1N`, for which the compound was called inactive in assay [1], in assay [2], in assay [3], in [5], in [6] and in assay [7]. Also, the outcome in assay [8] was inactive. For the same compound, the Potency entry in assay [4] is “inactive”.
Take `C[C@H](CCC(=O)O)[C@H]1CC[C@H]2[C@@H]3[C@H](O)C[C@@H]4C[C@H](O)CC[C@]4(C)[C@H]3C[C@H](O)[C@]12C`: the compound was classed as inactive in [1], in assay [2], in assay [3], in [5], in [6] and in assay [7]. The compound was classed as inactive in assay [8]. The Potency result in [4] is “inactive”.
For the compound `Cc1nc([N+](=O)[O-])cn1-c1ccc([N+](=O)[O-])cc1`, the call in assay [1], in assay [2], in assay [5], in assay [6], in assay [7] and in [8] was inactive. Moreover, the Potency entry in [4] is “inactive”.
For `Cc1cccc(NC(=S)N(C)C)c1`, the outcome in [1], in [3], in assay [5], in assay [6], in [7] and in [8] was inactive. Further, the Potency result in assay [9] was “inactive”.
As to `COc1cc2c(Nc3ccc(Br)cc3F)ncnc2cc1OCC1CCN(C)CC1`, the compound was called inactive in assay [1], in assay [3], in assay [5], in assay [6], in assay [7] and in assay [8]. Besides, in [9], the Potency was 13.3 µM (active).
Regarding `NC(Cc1c[nH]c2ccccc12)C(=O)O` (stereo not drawn), the compound was classed as inactive in assay [2], in assay [3], in assay [5], in [6], in assay [7] and in [8]. Moreover, in assay [9], the Potency result is “inactive”.
With `CC(CC(=O)O)CC(C)(C)C` (stereo not drawn), the compound was classed as inactive in assay [1], in assay [2], in assay [3], in assay [5], in assay [6] and in [7]. For the same compound, the compound was classed as inactive in [8].
For `O=S1(=O)CCCC1`, the compound was called inactive in [1], in assay [2], in [5], in assay [6], in assay [7] and in [8].
Consider `O=C(O)c1c(Cl)ccc(Cl)c1Cl`, for which the result in [1], in assay [5], in assay [6], in [7] and in assay [8] was inactive.
As to `CCCCCCCCCCCCC1CO1` (stereo not drawn), the result in [2], in assay [3], in [5], in [6], in [7] and in assay [8] was inactive.
For `CN[C@@H]1[C@@H](O)[C@@H](O[C@@H]2[C@H](O)[C@H](O[C@H]3OC(CN)=CC[C@H]3N)[C@@H](N)C[C@H]2N)OCC1(C)O` (stereo partly drawn), the call in assay [1], in assay [3], in assay [5], in assay [6], in assay [7] and in assay [8] was inactive. The Potency result in [9] is “inactive”.
As for `COc1ccc(NS(=O)(=O)c2ccc(N)cc2)nn1`, the result in [1], in assay [2] and in assay [3] was inactive. The fluorescence, relative to Rose Bengal in [5] was 0.178% [at 18.6 µM]. Also, the fluorescence, % of fluorescein control in assay [6] is -0.0175% [at 18.6 µM]. Besides, the fluorescence, % of triamterene in assay [7] is -0.19% [at 18.6 µM]. In assay [8], the fluorescence, % of fluorescent control is -0.981% [at 18.6 µM].
Regarding `CN(C)CCCNCCC#N`, the call in assay [1], in assay [2], in assay [3], in assay [6], in assay [7] and in [8] was inactive.
For the compound `O=S(=O)(O)CCO`, the compound was classed as inactive in assay [1], in [2], in [5], in [6], in assay [7] and in [8]. Further, the Potency entry in assay [9] was “inactive”.

The values above are taken from PubChem BioAssay (Tox21).
